Experimental findings from PubChem BioAssay (EPA / NIEHS) are described below.

As a reminder, the AC50 is the concentration giving half of the maximal activity seen.

Each structure is given as a SMILES string. Results filed as inconclusive are left out. Calls of active or inactive are those of the source. The calls were made as follows: active = hit-call score of the fitted dose curve at least 0.9, where 1 is the maximum; inconclusive = response in the unintended direction; inactive = score below 0.9.

Nuclear receptor subfamily 1 group I member 2 (Homo sapiens), sequence (O75469 whole entry, looked up): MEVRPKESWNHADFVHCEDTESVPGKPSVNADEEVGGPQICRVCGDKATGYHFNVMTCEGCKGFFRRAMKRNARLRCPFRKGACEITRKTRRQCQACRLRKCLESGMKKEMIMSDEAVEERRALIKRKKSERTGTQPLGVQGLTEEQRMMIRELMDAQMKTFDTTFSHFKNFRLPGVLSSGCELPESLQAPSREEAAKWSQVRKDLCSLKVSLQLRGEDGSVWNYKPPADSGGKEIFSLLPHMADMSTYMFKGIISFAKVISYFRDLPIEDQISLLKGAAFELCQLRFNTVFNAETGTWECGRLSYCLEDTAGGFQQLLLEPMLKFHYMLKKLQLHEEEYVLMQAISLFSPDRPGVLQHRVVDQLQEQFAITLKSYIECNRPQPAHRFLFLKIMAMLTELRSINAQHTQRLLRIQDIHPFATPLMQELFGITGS

The experiment has as its target Nuclear receptor subfamily 1 group I member 2 (Homo sapiens) (UniProt O75469). Description: NVS_NR_hPXR: NovaScreen (NVS) Nuclear Receptor Binding Assay for human Pregnane X Receptor (PXR) (AID 2283365).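 Also: a drop in FRET signal versus DMSO baseline means the compound binds.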 The procedure: NVS_NR_hPXR is a biochemical, single-readout assay that uses extracted gene-proteins in a cell-free assay. Measurements were taken 2 hours after chemical dosing in a 384-well plate.NVS_NR_hPXR is one of one assay component(s) measured or calculated from the NVS_NR_hPXR assay. It is designed to make measurements of fluorescent resonance energy transfer, a form of binding reporter, as detected with fluorescent resonance energy transfer signals by Time-Resolved Fluorescence Resonance Energy Transfer (TR-FRET) technology.Data from the assay component NVS_NR_hPXR was analyzed into 1 assay endpoint. This assay endpoint, NVS_NR_hPXR, was analyzed in the positive analysis fitting direction relative to DMSO as the negative control and baseline of activity. Using a type of binding reporter, loss-of-signal activity can be used to understand changes in the binding as they relate to the gene NR1I2. Furthermore, this assay endpoint can be referred to as a primary readout, because the performed assay has only produced 1 assay endpoint. To generalize the intended target to other relatable targets, this assay endpoint is annotated to the nuclear receptor intended target family, where the subfamily is non-steroidal.
Binding assays used specific radioligands (tritiated, iodinated) with non-radioactive competitive displacement ligands in agonist or antagonist protocols (as indicated) and various reference compounds and inhibitors to titrate specific binding to receptors and transporters. Most enzyme assays (CYPs, kinases, phosphatases, proteases, HDACs) used recombinant protein and specific substrates (fluorescence mostly, some colorimetric and radioactive) and inhibitors, followed by a biochemical separation of substrate and product. All assays for the biochemical HTS were initially run in duplicate at a single concentration (10 uM for CYP450 assays and 25 uM for all others). […] Each assay was run with positive and negative controls, and concurrent controls on every plate. The follow-up (secondary) screen tested active chemical-pairs in concentration series, as well as a few additional assays not tested in the primary screen, some selected negative inactives, and several cases re-run in the concentration series for confirmatory purposes.
Take `CCCCNS(=O)(=O)c1ccccc1`: the call was inactive.

On to `COc1ccc(-c2coc3cc(O)cc(O)c3c2=O)cc1`, for which the outcome was inactive.

For the compound `O=C(Nc1ccccc1)c1cc(Cl)ccc1O`, the call was inactive.

With `Cc1ccc([N+](=O)[O-])cc1N`, the call was inactive.

Take `C/C=C/C=C/CCCCCCCO`: the AC50 was 25 µM (active).

In the case of `O=C(O)c1cc(O)c2ccccc2c1O`, the AC50 is 5.21 µM (active).

With `CC(C)(C)C1CCC(=O)CC1`, the compound was classed as inactive.

`CCCCNS(=O)(=O)c1ccc(C)cc1`: the compound was classed as inactive.

Take `CC(C)COC(=O)CC(C(=O)OCC(C)C)S(=O)(=O)O` (configuration not stated): the concentration at half-maximal activity (AC50) is 25 µM (active).

As for `CCOC(=O)c1ccc(C)cc1`, the compound was called inactive.

For `COC(=O)c1ccccc1C`, the call was inactive.

For `CCCCCCCCCC[N+](C)(CCCCCCCCCC)CCC[Si](OC)(OC)OC`, the AC50 was 4.21 µM (active).

Consider `C=C1C[C@H]2[C@@H]3C=C(C)C4=CC(=O)CC[C@]4(C)[C@H]3CC[C@]2(C)[C@@]1(OC(C)=O)C(C)=O`, for which the AC50 was 4.1 µM (active).

In the case of `N#Cc1ccc(C2CCCc3cncn32)cc1` (configuration not stated), the compound was called inactive.

On to `CCCCCCCCCCCCCCCCCCOS(=O)(=O)O`, for which the AC50 is 5.5 µM (active).

`CCc1occc(=O)c1O`: the compound was classed as inactive.

As to `CC(C)(C)NC(=O)[C@H]1CC[C@H]2[C@@H]3CC[C@H]4NC(=O)C=C[C@]4(C)[C@H]3CC[C@]12C`, the call was inactive.

As for `CC1=CC=C(C(C)C)CC1`, the compound was classed as inactive.

For the compound `CC(C)c1cc(C(C)C)cc(C(C)C)c1`, the result was inactive.

As to `O=C(O)CC(C(=O)O)S(=O)(=O)O` (configuration not stated), the compound was called inactive.

For `CC(CCC(=O)O)(c1ccc(O)cc1)c1ccc(O)cc1`, the compound was classed as inactive.

For `CCCCc1ccc(Cl)cc1`, the outcome was inactive.

As for `O=c1c(O)c(-c2ccc(O)cc2O)oc2cc(O)cc(O)c12`, the AC50 is 6.31 µM (active).

On to `CCCCC/C=C\C/C=C\CCCCCCCC(=O)O`, for which the AC50 was 4.88 µM (active).

Take `CCCCCCOc1ccc(N)cc1`: the compound was classed as inactive.

`CCCCCCCCCCCCc1ccc(O)cc1`: the outcome was inactive.

As for `CCc1cccc(C)c1N`, the result was inactive.
